Measured values: PubChem BioAssay AID602333 (Sanford-Burnham Center for Chemical Genomics, 2012)
The whole screen tested about 1,900 compounds, of which about 240 (13%) were called active.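 The calls were made as follows: active = mean inhibition at least 40% at 20 µM, or signal 3 deviations below plate average, so some actives read negative; inactive = the rest.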 This excerpt belongs to a sample that is enriched for actives.

The compounds below were run against Prothrombin (Bos taurus) (UniProt P00735) (assay: blocking of thrombin cleavage of Ub4 substrate – biochemical, fluorescence polarization, single concentration, counter-screen for Rpn11 inhibitor project, confirmation (AID 602333;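 also: plate controls were thrombin with DMSO for no effect and buffer wells lacking thrombin for full effect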)). Conditions: bovine thrombin cleavage of Ub4-pepOG, at 20 µM, active compounds read high.
Sequence of Prothrombin (Bos taurus) (P00735 whole entry, looked up): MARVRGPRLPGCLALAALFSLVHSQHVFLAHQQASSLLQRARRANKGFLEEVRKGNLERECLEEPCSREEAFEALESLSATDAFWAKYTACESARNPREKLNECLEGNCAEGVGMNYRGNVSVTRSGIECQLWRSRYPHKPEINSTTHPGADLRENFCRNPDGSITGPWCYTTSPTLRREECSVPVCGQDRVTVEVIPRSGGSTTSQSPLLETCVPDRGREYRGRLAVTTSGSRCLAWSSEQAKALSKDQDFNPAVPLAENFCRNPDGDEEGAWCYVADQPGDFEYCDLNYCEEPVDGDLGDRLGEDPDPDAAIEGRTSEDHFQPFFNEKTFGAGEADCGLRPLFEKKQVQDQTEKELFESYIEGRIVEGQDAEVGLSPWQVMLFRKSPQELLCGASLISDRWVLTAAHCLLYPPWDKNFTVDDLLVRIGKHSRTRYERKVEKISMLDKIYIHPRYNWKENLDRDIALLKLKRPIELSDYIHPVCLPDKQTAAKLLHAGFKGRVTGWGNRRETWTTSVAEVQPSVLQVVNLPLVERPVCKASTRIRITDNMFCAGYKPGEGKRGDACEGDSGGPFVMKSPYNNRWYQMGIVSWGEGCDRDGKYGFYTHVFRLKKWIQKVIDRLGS
For `CCN1C(=O)C(=Cc2c(C)n(CC(=O)NCC3CCCO3)c3ccccc23)C(=O)N(CC)C1=S` (stereo not drawn), the inhibition was 53.3% (active).
For `Cc1cccc(N2C(=O)NC(=O)/C(=C\c3cnn(-c4ccccc4)c3)C2=O)c1`, the inhibition was 6.14% (inactive).
With `O=c1[nH]c(=O)n(Cc2ccccc2)c(O)c1/C=N/Nc1c(F)c(F)c(F)c(F)c1F` the inhibition was 12.8% (inactive).
